Test results: PubChem BioAssay (EPA / NIEHS)
Where “and” joins values, the source holds several entries; their conditions need not be identical. Identical values can stand only once. Inconclusive results are not listed. Calls of active or inactive are those of the source. The calls were made as follows: active = hit-call score of the fitted dose curve at least 0.9, where 1 is the maximum; inconclusive = response in the unintended direction; inactive = score below 0.9.

Experiments:
[1] = target: rat Adrenergic, Alpha 1, Non-selective Receptor (Adra1), Adra1a (gene 29412) (UniProt P43140); assay: NVS_GPCR_rAdra1_NonSelective: NovaScreen (NVS) G Protein-Coupled Receptor Assay for rat Adrenergic, Alpha 1, Non-selective Receptor (Adra1) (AID 2283289)
Procedure: (§1) NVS_GPCR_rAdra1_NonSelective is a biochemical, single-readout assay that uses extracted gene-proteins from Rat forebrain membranes in a tissue-based cell-free assay. Measurements were taken 1 hour after chemical dosing in a 48-well plate.NVS_GPCR_rAdra1_NonSelective is one of one assay component(s) measured or calculated from the NVS_GPCR_rAdra1_NonSelective assay. It is designed to make measurements of radioligand binding, a form of binding reporter, as detected with scintillation counting signals by Filter-based radiodetection technology.Data from the assay component NVS_GPCR_rAdra1_NonSelective was analyzed into 1 assay endpoint. This assay endpoint, NVS_GPCR_rAdra1_NonSelective, was analyzed in the positive analysis fitting direction relative to DMSO as the negative control and baseline of activity. Using a type of binding reporter, loss-of-signal activity can be used to understand changes in the binding as they relate to the gene Adra1a. Furthermore, this assay endpoint can be referred to as a primary readout, because the performed assay has only produced 1 assay endpoint. To generalize the intended target to other relatable targets, this assay endpoint is annotated to the gpcr intended target family, where the subfamily is rhodopsin-like receptor.
(§2) Binding assays used specific radioligands (tritiated, iodinated) with non-radioactive competitive displacement ligands in agonist or antagonist protocols (as indicated) and various reference compounds and inhibitors to titrate specific binding to receptors and transporters. Most enzyme assays (CYPs, kinases, phosphatases, proteases, HDACs) used recombinant protein and specific substrates (fluorescence mostly, some colorimetric and radioactive) and inhibitors, followed by a biochemical separation of substrate and product. All assays for the biochemical HTS were initially run in duplicate at a single concentration (10 uM for CYP450 assays and 25 uM for all others). Assay-chemical combinations meeting a pre-defined threshold (e.g., 30% inhibition and other criteria defined below) were then run in singleton concentration-response format with maximum concentration of 20 uM for CYPs and 50 uM for all others. Each assay was run with positive and negative controls, and concurrent controls on every plate. The follow-up (secondary) screen tested active chemical-pairs in concentration series, as well as a few additional assays not tested in the primary screen, some selected negative inactives, and several cases re-run in the concentration series for confirmatory purposes.

[2] = target: rat Serotonin, 5-Hydroxytryptamine Receptor (5HT), Non-Selective Binding, Htr1a (gene 24473) (UniProt P19327); assay: NVS_GPCR_r5HT_NonSelective: NovaScreen (NVS) G Protein-Coupled Receptor Assay for rat Serotonin, 5-Hydroxytryptamine Receptor (5HT), Non-Selective Binding (AID 2283295)
Method in brief: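 Radioligand displacement on rat cortical membranes, 1 h incubation, filter-based scintillation counting. Primary duplicates at 25 uM, actives retested in concentration series; loss of signal fitted against DMSO as baseline.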

[3] = target: guinea pig Serotonin, 5-Hydroxytryptamine Receptor 4 (5HT4), HTR4 (gene 100135548) (UniProt O70528); assay: NVS_GPCR_g5HT4: NovaScreen (NVS) G Protein-Coupled Receptor Assay for guinea pig Serotonin, 5-Hydroxytryptamine Receptor 4 (5HT4) (AID 2283294)
Method in brief: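 Guinea pig striatal membranes; radioligand competitive displacement, filtration and scintillation counting after 1 h. Primary screen in duplicate at 25 uM; actives then tested in concentration series; loss of binding signal fitted relative to DMSO.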

[4] = target: rat Serotonin, 5-Hydroxytryptamine Receptor 1 (5HT1), Non-Selective Binding, Htr1a (gene 24473) (UniProt P19327); assay: NVS_GPCR_r5HT1_NonSelective: NovaScreen (NVS) G Protein-Coupled Receptor Assay for rat Serotonin, 5-Hydroxytryptamine Receptor 1 (5HT1), Non-Selective Binding (AID 2283286)
Procedure: as §1, with “NVS_GPCR_r5HT1_NonSelective” for “NVS_GPCR_rAdra1_NonSelective”, “cortical” for “forebrain”, “plate.NVS_GPCR_r5HT1_NonSelective” for “plate.NVS_GPCR_rAdra1_NonSelective”, “NVS_GPCR_r5HT1_NonSelective,” for “NVS_GPCR_rAdra1_NonSelective,”, “Htr1a.” for “Adra1a.”
as §2

[5] = system: rat Adrenergic, Alpha 1B Receptor (Adra1B), gene 24173; assay: NVS_GPCR_rAdra1B: NovaScreen (NVS) G Protein-Coupled Receptor Assay for rat Adrenergic, Alpha 1B Receptor (Adra1B) (AID 2283297)
Method in brief: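 Rat liver membranes, radioligand displacement with filter-based scintillation detection, 1 h incubation. Primary screen in duplicate at 25 uM; actives retested in concentration series; activity relative to DMSO.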

[6] = system: 5-hydroxytryptamine receptor 2C (pig); assay: NVS_GPCR_p5HT2C: NovaScreen (NVS) G Protein-Coupled Receptor Assay for pig Serotonin, 5-Hydroxytryptamine Receptor 2C (5HT2C) (AID 2283288)
Method in brief: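 Pig choroid plexus membranes; radioligand competitive binding, filter-based scintillation counting, read 1 h after dosing. Primary screen in duplicate at 25 uM; actives then run as concentration series; loss of signal versus DMSO baseline.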

[7] = system: rabbit Platelet Activating Factor Receptor (PAF), gene 100354046; assay: NVS_GPCR_rabPAF: NovaScreen (NVS) G Protein-Coupled Receptor Assay for rabbit Platelet Activating Factor Receptor (PAF) (AID 2283287)
Method in brief: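 Rabbit platelet membrane preparation; radioligand displacement read by filter-based scintillation counting 1 h after dosing, loss of signal versus DMSO. Primary screen in duplicate at 25 uM, actives followed up in concentration series.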

[8] = target: guinea pig Bradykinin Receptor B2 (BK2), BDKRB2 (gene 100135486) (UniProt O70526); assay: NVS_GPCR_gBK2: NovaScreen (NVS) G Protein-Coupled Receptor Assay for guinea pig Bradykinin Receptor B2 (BK2) (AID 2283292)
Method in brief: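 Radioligand displacement on guinea pig ileum membranes for 1 h, read by filter-based scintillation counting; loss of signal relative to DMSO. Compounds were screened in duplicate at 25 uM, and those passing the threshold were retested in concentration-response up to 50 uM.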

[9] = target: mouse Cholecystokinin, CCK2 Receptor (CCKB), Cckbr (gene 12426) (UniProt P56481); assay: NVS_GPCR_mCKKBCentral: NovaScreen (NVS) G Protein-Coupled Receptor Assay for mouse Cholecystokinin, CCK2 Receptor (CCKB) (AID 2283293)
Method in brief: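 Radioligand displacement binding on mouse forebrain membranes, 2 h exposure, filter-based scintillation counting. Primary screen in duplicate at 25 uM; actives (e.g. ≥30% inhibition) retested in concentration-response up to 50 uM; loss of binding signal relative to DMSO.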

[10] = target: rat Adrenergic Receptor, Beta (Adrb), Non-selective Binding, Adrb1 (gene 24925) (UniProt P18090); assay: NVS_GPCR_rAdrb_NonSelective: NovaScreen (NVS) G Protein-Coupled Receptor Assay for rat Adrenergic Receptor, Beta (Adrb), Non-selective Binding (AID 2283298)
Method in brief: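 Non-selective beta-adrenergic radioligand binding in rat cortical membranes, 1 h incubation, filter-based scintillation read-out. Primary screen 25 uM in duplicate; hits retested in concentration-response up to 50 uM, DMSO baseline.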

Chain of rat Adrenergic Receptor, Beta (Adrb), Non-selective Binding, Adrb1 (gene 24925) (P18090 whole entry, looked up): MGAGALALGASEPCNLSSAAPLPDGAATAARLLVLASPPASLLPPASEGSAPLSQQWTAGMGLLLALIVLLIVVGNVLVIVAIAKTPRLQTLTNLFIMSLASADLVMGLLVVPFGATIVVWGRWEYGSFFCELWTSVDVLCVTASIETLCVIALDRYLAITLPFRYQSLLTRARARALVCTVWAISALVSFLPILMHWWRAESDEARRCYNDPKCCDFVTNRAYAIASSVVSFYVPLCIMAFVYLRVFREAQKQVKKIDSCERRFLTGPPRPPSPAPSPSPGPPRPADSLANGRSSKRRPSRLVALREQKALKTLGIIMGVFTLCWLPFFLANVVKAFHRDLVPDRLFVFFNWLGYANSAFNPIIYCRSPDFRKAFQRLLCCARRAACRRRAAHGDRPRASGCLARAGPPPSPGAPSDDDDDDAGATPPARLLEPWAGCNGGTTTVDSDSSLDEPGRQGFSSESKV
Chain of rat Serotonin, 5-Hydroxytryptamine Receptor (5HT), Non-Selective Binding, Htr1a (gene 24473) (P19327 whole entry, looked up): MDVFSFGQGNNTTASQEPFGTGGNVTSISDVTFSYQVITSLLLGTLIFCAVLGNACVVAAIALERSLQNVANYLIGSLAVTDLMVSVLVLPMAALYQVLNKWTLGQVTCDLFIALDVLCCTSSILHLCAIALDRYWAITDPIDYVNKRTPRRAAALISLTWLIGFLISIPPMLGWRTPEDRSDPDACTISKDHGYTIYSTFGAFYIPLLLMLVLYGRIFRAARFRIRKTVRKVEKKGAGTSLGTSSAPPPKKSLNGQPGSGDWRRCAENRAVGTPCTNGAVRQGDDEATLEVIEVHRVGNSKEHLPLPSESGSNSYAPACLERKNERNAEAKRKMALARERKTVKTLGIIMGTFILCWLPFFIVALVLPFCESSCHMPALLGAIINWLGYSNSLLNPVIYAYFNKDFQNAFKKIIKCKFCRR
Chain of rat Serotonin, 5-Hydroxytryptamine Receptor 1 (5HT1), Non-Selective Binding, Htr1a (gene 24473) (P19327 whole entry, looked up): as above
Chain of guinea pig Serotonin, 5-Hydroxytryptamine Receptor 4 (5HT4), HTR4 (gene 100135548) (O70528 whole entry, looked up): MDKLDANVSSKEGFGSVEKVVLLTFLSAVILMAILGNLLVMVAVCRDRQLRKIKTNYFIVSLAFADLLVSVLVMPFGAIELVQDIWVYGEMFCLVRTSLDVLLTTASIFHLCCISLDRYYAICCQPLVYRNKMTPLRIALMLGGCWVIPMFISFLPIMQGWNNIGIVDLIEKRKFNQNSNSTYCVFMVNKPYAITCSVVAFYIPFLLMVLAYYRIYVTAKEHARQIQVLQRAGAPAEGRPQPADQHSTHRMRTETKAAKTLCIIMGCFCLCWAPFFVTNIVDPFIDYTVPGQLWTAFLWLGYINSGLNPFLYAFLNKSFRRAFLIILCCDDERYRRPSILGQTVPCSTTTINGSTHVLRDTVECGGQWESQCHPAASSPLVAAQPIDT
Chain of rat Adrenergic, Alpha 1, Non-selective Receptor (Adra1), Adra1a (gene 29412) (P43140 whole entry, looked up): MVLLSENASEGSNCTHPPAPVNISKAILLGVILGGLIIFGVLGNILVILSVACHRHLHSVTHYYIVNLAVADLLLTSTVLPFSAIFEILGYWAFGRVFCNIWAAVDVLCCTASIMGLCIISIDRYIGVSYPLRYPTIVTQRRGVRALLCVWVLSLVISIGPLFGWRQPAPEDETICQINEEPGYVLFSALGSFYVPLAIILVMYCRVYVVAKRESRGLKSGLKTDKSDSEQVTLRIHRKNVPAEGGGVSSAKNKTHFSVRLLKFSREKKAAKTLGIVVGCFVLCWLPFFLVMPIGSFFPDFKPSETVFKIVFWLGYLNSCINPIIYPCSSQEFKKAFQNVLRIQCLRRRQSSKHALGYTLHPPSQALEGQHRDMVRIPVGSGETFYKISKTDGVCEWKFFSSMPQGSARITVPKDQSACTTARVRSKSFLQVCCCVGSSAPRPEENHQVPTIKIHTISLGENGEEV
Chain of guinea pig Bradykinin Receptor B2 (BK2), BDKRB2 (gene 100135486) (O70526 whole entry, looked up): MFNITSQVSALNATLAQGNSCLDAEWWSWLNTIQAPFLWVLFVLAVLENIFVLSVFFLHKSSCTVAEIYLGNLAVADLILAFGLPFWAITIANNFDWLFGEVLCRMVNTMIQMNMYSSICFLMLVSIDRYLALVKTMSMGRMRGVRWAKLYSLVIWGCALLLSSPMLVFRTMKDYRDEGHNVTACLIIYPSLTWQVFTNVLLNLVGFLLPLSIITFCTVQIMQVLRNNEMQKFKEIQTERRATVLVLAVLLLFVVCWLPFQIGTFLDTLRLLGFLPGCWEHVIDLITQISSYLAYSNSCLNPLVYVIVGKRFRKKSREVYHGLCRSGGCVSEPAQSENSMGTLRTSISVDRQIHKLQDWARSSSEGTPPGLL
Chain of mouse Cholecystokinin, CCK2 Receptor (CCKB), Cckbr (gene 12426) (P56481 whole entry, looked up): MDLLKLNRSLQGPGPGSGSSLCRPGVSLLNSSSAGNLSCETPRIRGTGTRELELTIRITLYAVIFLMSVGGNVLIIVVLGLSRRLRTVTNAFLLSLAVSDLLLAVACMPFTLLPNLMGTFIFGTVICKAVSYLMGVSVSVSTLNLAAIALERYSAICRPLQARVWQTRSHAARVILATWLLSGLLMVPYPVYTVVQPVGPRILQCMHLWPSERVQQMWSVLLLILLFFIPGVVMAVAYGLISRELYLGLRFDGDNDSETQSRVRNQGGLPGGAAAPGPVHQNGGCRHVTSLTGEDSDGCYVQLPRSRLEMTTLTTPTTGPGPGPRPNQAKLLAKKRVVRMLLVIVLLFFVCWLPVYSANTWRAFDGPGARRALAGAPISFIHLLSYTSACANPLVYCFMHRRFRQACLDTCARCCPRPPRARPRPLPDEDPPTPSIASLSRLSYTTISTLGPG

**Q.** O=C(N[C@@H](c1ccccc1)[C@@H]1CCCCN1)c1cccc(C(F)(F)F)c1Cl was tested. Which outcome [1] did it give?
**A.** inactive

**Q.** What about the AC50 [2] of the same compound?
**A.** 2.1 µM (active)

**Q.** For NC(=Nc1ccccc1)Nc1ccccc1, which outcome [1] is on record?
**A.** inactive

**Q.** How did the outcome [3] turn out when CC(C)COC(=O)CCCCC(=O)OCC(C)C was run?
**A.** inactive

**Q.** What does the source list for CN(C)CCCN1c2ccccc2Sc2ccc(Cl)cc21?
**A.** AC50 [4]: 8.89 µM (active); AC50 [3]: 15.3 µM (active); AC50 [2]: 0.331 µM (active); AC50 [5]: 0.0108 µM (active)

**Q.** For CC(C)NCC(O)c1ccc(O)c(O)c1 (stereo not given), which outcome [5] is on record?
**A.** inactive

**Q.** For CN(C)C(=O)NC1(c2ccccc2)CCN(CC[C@@]2(c3ccc(F)c(F)c3)CN(C(=O)c3ccccc3)CCO2)CC1, which AC50 [6] is on record?
**A.** 16.7 µM (active)

**Q.** And the AC50 [2]?
**A.** 5.72 µM (active)

**Q.** Which results are given for CCc1nc(N)nc(N)c1-c1ccc(Cl)cc1?
**A.** AC50 [6]: 7.09 µM (active); AC50 [1]: 8.12 µM (active); AC50 [3]: 4.48 µM (active); AC50 [2]: 11.6 µM (active); AC50 [5]: 4.4 µM (active)

**Q.** What does the source list for COC(=O)[C@H]1[C@H]2C[C@@H]3c4[nH]c5cc(OC)ccc5c4CCN3C[C@H]2C[C@@H](OC(=O)c2cc(OC)c(OC)c(OC)c2)[C@@H]1OC?
**A.** AC50 [7]: 5.47 µM (active); outcome [6]: inactive; AC50 [3]: 5.67 µM (active); AC50 [5]: 21.1 µM (active)

**Q.** CC(=O)CC(c1ccccc1)c1c(O)c2ccccc2oc1=O (stereo not given) was tested. Which outcome [3] did it give?
**A.** inactive

**Q.** Which AC50 [3] does the source give for COc1ccc(OC(F)(F)F)cc1CN[C@H]1CCCN[C@H]1c1ccccc1 here?
**A.** 12.2 µM (active)

**Q.** And the AC50 [2]?
**A.** 12.1 µM (active)

**Q.** What about the AC50 [5] of the same compound?
**A.** 14.8 µM (active)

**Q.** How did the AC50 [7] turn out when CCN(CC)CCOc1ccc(C(=C(Cl)c2ccccc2)c2ccccc2)cc1 was run?
**A.** 4.76 µM (active)

**Q.** And the AC50 [6]?
**A.** 21 µM (active) and 5.8 µM (active) and 15.9 µM (active)

**Q.** What about the AC50 [1] of the same compound?
**A.** 7.75 µM (active)

**Q.** And the outcome [8]?
**A.** inactive

**Q.** What about the AC50 [3] of the same compound?
**A.** 11.4 µM (active)

**Q.** What about the AC50 [2] of the same compound?
**A.** 21 µM (active)

**Q.** What about the AC50 [5] of the same compound?
**A.** 21 µM (active)

**Q.** How did the AC50 [9] turn out when CCCCc1nc2cccnc2n1Cc1ccc(-c2ccccc2-c2nnn[nH]2)cc1 was run?
**A.** 15.4 µM (active)

**Q.** And the outcome [2]?
**A.** inactive

**Q.** With O=Cc1ccccc1C=O as the compound, how does the outcome [5] read?
**A.** inactive

**Q.** For CCC(C)N(C)C(=O)c1cc2ccccc2c(-c2ccccc2Cl)n1 (stereo not given), which AC50 [7] is on record?
**A.** 7.29 µM (active)

**Q.** And the AC50 [9]?
**A.** 2.61 µM (active)

**Q.** C=CCc1ccc(OC)c(OC)c1 was tested. Which outcome [6] did it give?
**A.** inactive

**Q.** For CCCCCCCCCC[N+](C)(C)[O-], which outcome [10] is on record?
**A.** inactive

**Q.** What does the source list for Cn1cnc2c1c(=O)[nH]c(=O)n2C?
**A.** outcome [4]: inactive; outcome [5]: inactive

**Q.** For CC(C)(C)c1ccccc1, which outcome [4] is on record?
**A.** inactive

**Q.** How did the AC50 [10] turn out when C/C=C/c1ccc(OC)cc1 was run?
**A.** 0.28 µM (active)

**Q.** With Nc1nc(=S)c2[nH]cnc2[nH]1 as the compound, how does the outcome [4] read?
**A.** inactive

**Q.** Which AC50 [6] does the source give for CSc1ccc(Oc2ccc(S(N)(=O)=O)cc2CN(C)C)cc1C here?
**A.** 19.2 µM (active)

**Q.** And the AC50 [1]?
**A.** 1.08 µM (active)

**Q.** What about the AC50 [3] of the same compound?
**A.** 0.621 µM (active)

**Q.** What about the AC50 [2] of the same compound?
**A.** 13.5 µM (active)

**Q.** And the AC50 [5]?
**A.** 0.875 µM (active)

**Q.** What about the AC50 [10] of the same compound?
**A.** 25 µM (active)

**Q.** CCCCCCCCCCCCCCOS(=O)(=O)O was tested. Which AC50 [5] did it give?
**A.** 20.9 µM (active)

**Q.** Which results are given for CN(C)CCCN(C)CCCN(C)C?
**A.** outcome [3]: inactive; outcome [5]: inactive

**Q.** How did the outcome [6] turn out when CC(COCC(C)OC(=O)c1ccccc1)OC(=O)c1ccccc1 (stereo not given) was run?
**A.** inactive

**Q.** CN(C)C(=O)NC1(c2ccccc2)CCN(CCC[C@]2(c3ccc(Cl)c(Cl)c3)CCCN(C(=O)c3ccccc3)C2)CC1 was tested. Which AC50 [6] did it give?
**A.** 2.57 µM (active)

**Q.** What about the AC50 [1] of the same compound?
**A.** 6.25 µM (active)

**Q.** What about the outcome [2] of the same compound?
**A.** inactive

**Q.** With Cc1ccc(C(C)(C)C)c(O)c1 as the compound, how does the outcome [1] read?
**A.** inactive

**Q.** CCc1cc(C2=C(C(=O)O)N(c3ccccc3C(F)(F)F)S(=O)(=O)c3ccccc32)cc2c1OCO2 was tested. Which AC50 [7] did it give?
**A.** 4.11 µM (active)

**Q.** For Cc1cn([C@H]2C=C[C@@H](CO)O2)c(=O)[nH]c1=O, which outcome [8] is on record?
**A.** inactive

**Q.** For Cc1cc(SC2=C(O)C[C@@](CCc3ccc(N)cc3)(C(C)C)OC2=O)c(C(C)(C)C)cc1CO, which outcome [2] is on record?
**A.** inactive

**Q.** O=C(O)c1[nH]n(-c2ccc(S(=O)(=O)O)cc2)c(=O)c1N=Nc1ccc(S(=O)(=O)O)cc1 was tested. Which AC50 [4] did it give?
**A.** 5.69 µM (active)

**Q.** What about the outcome [1] of the same compound?
**A.** inactive

**Q.** What about the AC50 [3] of the same compound?
**A.** 15.9 µM (active)

**Q.** Which outcome [3] does the source give for CC(C)c1cccc(C(C)C)c1 here?
**A.** inactive

**Q.** How did the outcome [6] turn out when S=c1[nH]c2ccccc2s1 was run?
**A.** inactive
